In the supplement of paper PMC11732987, “Enantioselective OTUD7B fragment discovery through chemoproteomics screening and high-throughput optimisation” (Communications Chemistry, 2025):

Assays:
Experiment in all cases: log2 ratio of Biotin-Ahx-Ub-VS probe labelling (fragment/DMSO); higher = less target engagement (more negative = stronger competition), active = hit call of the paper (q ≤ 0.05, log2 ratio ≤ -1)
Details in all cases: compound concentration: 200 uM; treatment time: 3 h
OTUD6B = biological target: T1, OTUD6B (UniProt Q8N6M0)
T1 sequence (whole entry): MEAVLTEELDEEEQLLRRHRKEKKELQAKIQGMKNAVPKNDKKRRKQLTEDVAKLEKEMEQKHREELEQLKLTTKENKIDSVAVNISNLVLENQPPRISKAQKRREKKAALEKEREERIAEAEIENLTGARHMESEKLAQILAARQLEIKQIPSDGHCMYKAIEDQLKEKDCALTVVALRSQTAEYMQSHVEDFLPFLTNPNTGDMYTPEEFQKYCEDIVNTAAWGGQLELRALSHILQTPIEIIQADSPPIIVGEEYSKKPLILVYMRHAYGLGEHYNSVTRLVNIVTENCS
Outline: (§1)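 Fragment (200 µM) or vehicle was incubated for 3 h with triplicate HEK293T lysate samples of 495 µg, which were then treated with Biotin-Ahx-Ub-VS at 0.5 µM final for 1 h. Labelled DUBs were enriched on NeutrAvidin, digested with LysC and trypsin, and analysed by diaPASEF LC-MS/MS. Values are average log2 fragment/vehicle ratios from an unpaired t-test on global-median-normalised Spectronaut label-free quantities, using proteins with ≥2 unique peptides.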

OTUD7B = biological target: T2, OTUD7B (UniProt Q6GQQ9)
T2 sequence (whole entry): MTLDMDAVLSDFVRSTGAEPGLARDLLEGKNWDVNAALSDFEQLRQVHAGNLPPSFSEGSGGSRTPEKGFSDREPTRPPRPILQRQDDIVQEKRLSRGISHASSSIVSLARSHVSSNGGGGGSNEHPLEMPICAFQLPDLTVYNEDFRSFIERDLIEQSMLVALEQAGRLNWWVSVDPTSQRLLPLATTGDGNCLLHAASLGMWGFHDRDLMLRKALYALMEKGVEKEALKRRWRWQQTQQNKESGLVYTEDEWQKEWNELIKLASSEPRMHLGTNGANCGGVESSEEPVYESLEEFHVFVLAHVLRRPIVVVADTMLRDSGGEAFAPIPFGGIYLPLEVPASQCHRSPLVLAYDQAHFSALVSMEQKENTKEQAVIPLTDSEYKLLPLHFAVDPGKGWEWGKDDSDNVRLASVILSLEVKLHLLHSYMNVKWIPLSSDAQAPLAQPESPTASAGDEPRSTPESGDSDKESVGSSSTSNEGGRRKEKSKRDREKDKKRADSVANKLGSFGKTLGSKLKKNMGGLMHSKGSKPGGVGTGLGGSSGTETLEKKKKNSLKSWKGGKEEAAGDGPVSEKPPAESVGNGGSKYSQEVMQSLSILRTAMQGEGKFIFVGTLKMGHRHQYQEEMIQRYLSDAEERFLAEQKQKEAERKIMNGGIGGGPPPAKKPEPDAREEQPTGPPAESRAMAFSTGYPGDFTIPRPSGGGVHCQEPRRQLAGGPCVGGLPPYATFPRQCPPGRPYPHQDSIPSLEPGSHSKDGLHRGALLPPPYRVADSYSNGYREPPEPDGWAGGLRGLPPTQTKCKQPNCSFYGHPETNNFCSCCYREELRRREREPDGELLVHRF
Outline: as §1

PRPF8 = PRPF8 (UniProt Q6P2Q9)
Outline: as §1

PSMD7 = biological target: T3, PSMD7 (UniProt P51665)
T3 sequence (whole entry): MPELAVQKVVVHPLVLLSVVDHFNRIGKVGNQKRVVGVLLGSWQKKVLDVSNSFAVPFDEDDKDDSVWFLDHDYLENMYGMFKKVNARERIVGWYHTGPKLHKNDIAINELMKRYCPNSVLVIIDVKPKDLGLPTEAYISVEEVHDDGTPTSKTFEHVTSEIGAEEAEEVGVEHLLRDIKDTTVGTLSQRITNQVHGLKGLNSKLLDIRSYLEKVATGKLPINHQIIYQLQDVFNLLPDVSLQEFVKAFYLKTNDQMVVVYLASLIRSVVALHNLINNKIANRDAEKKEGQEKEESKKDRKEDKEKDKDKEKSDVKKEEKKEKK
Outline: as §1

UCHL1 = UCHL1 (UniProt P09936)
Chain of UCHL1 (P09936 whole entry, looked up): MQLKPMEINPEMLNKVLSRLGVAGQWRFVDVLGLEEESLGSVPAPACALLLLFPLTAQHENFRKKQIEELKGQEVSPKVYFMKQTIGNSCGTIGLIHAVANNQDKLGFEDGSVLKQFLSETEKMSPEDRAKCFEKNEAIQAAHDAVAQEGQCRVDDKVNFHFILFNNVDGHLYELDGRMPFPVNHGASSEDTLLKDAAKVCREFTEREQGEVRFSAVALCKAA
Outline: as §1

UCHL3 = biological target: T4, UCHL3 (UniProt P15374)
T4 sequence (whole entry): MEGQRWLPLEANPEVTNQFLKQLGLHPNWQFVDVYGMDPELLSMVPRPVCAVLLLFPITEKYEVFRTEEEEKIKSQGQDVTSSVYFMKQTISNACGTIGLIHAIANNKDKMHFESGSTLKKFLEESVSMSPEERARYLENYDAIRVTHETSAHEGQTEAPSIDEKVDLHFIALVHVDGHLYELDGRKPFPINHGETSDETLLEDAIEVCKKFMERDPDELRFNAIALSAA
Outline: as §1

UCHL5 = biological target: T5, UCHL5 (UniProt Q9Y5K5)
T5 sequence (whole entry): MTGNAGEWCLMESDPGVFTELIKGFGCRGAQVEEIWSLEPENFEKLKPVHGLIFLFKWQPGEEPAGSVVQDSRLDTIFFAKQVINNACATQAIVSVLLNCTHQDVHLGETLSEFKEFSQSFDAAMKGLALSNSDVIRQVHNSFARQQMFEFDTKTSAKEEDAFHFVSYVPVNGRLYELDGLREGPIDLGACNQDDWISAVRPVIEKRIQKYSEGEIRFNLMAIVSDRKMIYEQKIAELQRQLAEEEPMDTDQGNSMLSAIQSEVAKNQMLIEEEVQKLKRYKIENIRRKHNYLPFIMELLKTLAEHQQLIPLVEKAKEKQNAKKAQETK
Outline: as §1

USP10 = USP10 (UniProt Q14694)
Chain of USP10 (Q14694 whole entry): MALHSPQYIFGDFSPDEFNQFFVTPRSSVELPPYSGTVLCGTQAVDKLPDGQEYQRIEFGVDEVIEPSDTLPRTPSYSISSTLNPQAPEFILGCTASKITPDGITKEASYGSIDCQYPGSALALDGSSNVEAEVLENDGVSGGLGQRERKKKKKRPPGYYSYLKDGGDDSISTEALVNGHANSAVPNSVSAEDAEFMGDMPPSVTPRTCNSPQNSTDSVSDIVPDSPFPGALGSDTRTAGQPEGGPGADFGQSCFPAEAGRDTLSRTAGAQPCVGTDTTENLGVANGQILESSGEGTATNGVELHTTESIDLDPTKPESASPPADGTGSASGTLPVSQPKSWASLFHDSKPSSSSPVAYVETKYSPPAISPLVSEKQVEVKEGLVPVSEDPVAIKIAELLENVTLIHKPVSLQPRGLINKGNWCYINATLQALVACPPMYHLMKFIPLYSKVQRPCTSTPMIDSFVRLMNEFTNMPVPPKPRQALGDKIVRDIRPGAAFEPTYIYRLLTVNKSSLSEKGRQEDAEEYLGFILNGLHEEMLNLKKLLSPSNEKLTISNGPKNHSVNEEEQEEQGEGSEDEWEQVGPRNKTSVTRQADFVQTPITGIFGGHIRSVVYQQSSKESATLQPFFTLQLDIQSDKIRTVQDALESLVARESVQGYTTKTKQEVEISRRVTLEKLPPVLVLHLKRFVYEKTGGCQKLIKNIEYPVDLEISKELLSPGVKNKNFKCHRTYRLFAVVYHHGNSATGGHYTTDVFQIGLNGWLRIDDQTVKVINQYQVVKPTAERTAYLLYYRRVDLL
Outline: as §1

USP15 = biological target: T6, USP15 (UniProt Q9Y4E8)
T6 sequence (whole entry): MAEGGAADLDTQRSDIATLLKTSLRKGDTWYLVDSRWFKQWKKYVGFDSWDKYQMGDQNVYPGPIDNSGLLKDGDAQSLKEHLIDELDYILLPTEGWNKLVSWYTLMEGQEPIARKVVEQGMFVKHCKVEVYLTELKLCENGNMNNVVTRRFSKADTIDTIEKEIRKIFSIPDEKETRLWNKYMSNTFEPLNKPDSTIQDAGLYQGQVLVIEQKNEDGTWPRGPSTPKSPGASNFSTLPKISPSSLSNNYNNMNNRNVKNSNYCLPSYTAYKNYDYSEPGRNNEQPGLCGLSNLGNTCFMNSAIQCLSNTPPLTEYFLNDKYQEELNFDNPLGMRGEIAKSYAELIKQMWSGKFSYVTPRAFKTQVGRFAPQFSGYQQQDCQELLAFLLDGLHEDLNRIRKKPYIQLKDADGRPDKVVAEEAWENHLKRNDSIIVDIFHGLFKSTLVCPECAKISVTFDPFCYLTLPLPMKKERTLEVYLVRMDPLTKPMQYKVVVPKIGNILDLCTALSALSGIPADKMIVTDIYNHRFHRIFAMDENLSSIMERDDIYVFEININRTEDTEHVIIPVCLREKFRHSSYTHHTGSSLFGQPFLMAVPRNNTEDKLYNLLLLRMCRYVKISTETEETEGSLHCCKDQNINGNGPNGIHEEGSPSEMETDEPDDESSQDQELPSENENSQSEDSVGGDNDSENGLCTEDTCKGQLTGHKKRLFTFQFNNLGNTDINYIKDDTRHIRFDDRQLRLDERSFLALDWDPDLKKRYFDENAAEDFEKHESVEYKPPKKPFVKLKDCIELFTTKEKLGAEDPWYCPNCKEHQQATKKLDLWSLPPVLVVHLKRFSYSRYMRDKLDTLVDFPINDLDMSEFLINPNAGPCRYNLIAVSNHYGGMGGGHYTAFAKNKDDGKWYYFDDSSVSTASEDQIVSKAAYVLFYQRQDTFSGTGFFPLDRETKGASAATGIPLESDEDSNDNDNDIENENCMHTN
Outline: as §1

USP16 = USP16 (UniProt Q9Y5T5)
Chain of USP16 (Q9Y5T5 whole entry, looked up): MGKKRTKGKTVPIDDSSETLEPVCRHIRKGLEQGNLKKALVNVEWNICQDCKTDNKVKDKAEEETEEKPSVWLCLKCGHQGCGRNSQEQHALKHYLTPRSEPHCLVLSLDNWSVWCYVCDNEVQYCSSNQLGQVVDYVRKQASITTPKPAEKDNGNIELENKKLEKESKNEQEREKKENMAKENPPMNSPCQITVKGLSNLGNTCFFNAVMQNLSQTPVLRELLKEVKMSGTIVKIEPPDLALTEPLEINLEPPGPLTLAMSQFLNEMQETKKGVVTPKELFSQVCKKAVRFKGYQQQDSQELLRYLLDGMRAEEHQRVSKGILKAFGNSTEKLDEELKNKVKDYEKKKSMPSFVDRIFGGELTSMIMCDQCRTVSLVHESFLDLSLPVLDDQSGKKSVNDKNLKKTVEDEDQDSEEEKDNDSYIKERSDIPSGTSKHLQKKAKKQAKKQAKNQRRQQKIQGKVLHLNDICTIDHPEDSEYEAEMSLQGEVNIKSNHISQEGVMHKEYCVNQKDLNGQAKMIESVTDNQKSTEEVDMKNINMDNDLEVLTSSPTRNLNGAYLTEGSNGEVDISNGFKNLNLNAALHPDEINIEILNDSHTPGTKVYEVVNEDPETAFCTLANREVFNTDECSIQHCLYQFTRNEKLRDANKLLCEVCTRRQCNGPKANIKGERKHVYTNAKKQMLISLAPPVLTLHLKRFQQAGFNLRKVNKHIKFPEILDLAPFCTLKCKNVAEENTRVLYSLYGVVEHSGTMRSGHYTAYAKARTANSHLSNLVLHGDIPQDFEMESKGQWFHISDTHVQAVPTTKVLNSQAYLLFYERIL
Outline: as §1

Measured: log2 ratio of Biotin-Ahx-Ub-VS probe labelling

O=C(CCl)N1CCC(=C(F)CO)C1
active: UCHL1 -1.56
inactive: OTUD6B 0.0579 | OTUD7B 0.0673 | PRPF8 0.202 | PSMD7 0.0975 | UCHL3 -0.0974 | UCHL5 0.0121 | USP10 -0.107 | USP15 -0.156 | USP16 -0.506
